Laboratory results as given in PubChem BioAssay AID1159580 (chemical genetic matrix, 2015).
Where “and” joins values, the source holds several entries; their conditions need not be identical. Identical values can stand only once. The whole screen tested about 5,500 compounds, of which about 2,000 (36%) were called active. Roughly 18% stayed inconclusive and do not appear here. Rule as the data show it: active = normalized growth mostly below about 0.91 (no sharp cut-off); inconclusive = no clear call, values can overlap the other calls; inactive = mostly above about 0.92. The list shows a part of the results. Some compounds were tested as several samples or in several runs, with calls that do not always agree.

Assay: chemical genetic growth profiling, strain panel (AID 1159580);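 also: tested at 20 µM; growth read once vehicle control cultures reached saturation at 30 °C; 1 = growth at the plate median or of vehicle wells; lower values mean less growth of the strain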
Conditions: growth OD
[1] = S. cerevisiae deletion strains, locus YAL013W, strain DEP1, stronger effect = lower value
[2] = S. cerevisiae deletion strains, locus YAL040C, strain CLN3, stronger effect = lower value
[3] = S. cerevisiae deletion strains, locus YBR229C, strain ROT2, stronger effect = lower value
[4] = S. cerevisiae deletion strains, locus YCL061C, strain MRC1 (second series), stronger effect = lower value
[5] = S. cerevisiae deletion strains, locus YCL061C, strain MRC1, stronger effect = lower value
[6] = S. cerevisiae deletion strains, locus YDL101C, strain DUN1, stronger effect = lower value
[7] = S. cerevisiae deletion strains, locus YDL134C, strain PPH21, stronger effect = lower value
[8] = S. cerevisiae deletion strains, locus YDR150W, strain NUM1, stronger effect = lower value
[9] = S. cerevisiae deletion strains, locus YDR363W, strain ESC2, stronger effect = lower value
[10] = S. cerevisiae deletion strains, locus YEL061C, strain CIN8, stronger effect = lower value
[11] = S. cerevisiae deletion strains, locus YER002W, strain NOP16, stronger effect = lower value
[12] = S. cerevisiae deletion strains, locus YGR078C, strain PAC10, stronger effect = lower value
[13] = S. cerevisiae deletion strains, locus YGR229C, strain SMI1, stronger effect = lower value
[14] = S. cerevisiae deletion strains, locus YHR030C, strain SLT2, stronger effect = lower value
[15] = S. cerevisiae deletion strains, locus YHR087W, strain rtc3, stronger effect = lower value
[16] = S. cerevisiae deletion strains, locus YJR075W, strain HOC1, stronger effect = lower value
[17] = S. cerevisiae deletion strains, locus YLR039C, strain RIC1, stronger effect = lower value
[18] = S. cerevisiae deletion strains, locus YLR058C, strain SHM2 (second series), stronger effect = lower value
[19] = S. cerevisiae deletion strains, locus YLR085C, strain ARP6, stronger effect = lower value
[20] = S. cerevisiae deletion strains, locus YLR262C, strain YPT6, stronger effect = lower value
[21] = S. cerevisiae deletion strains, locus YML094W, strain GIM5, stronger effect = lower value
[22] = S. cerevisiae deletion strains, locus YMR219W, strain ESC1, stronger effect = lower value
[23] = S. cerevisiae deletion strains, locus YMR263W, strain SAP30, stronger effect = lower value
[24] = S. cerevisiae deletion strains, locus YMR307W, strain GAS1, stronger effect = lower value
[25] = S. cerevisiae deletion strains, locus YNL153C, strain GIM3, stronger effect = lower value
[26] = S. cerevisiae deletion strains, locus YNL175C, strain NOP13, stronger effect = lower value
[27] = S. cerevisiae deletion strains, locus YNL197C, strain WHI3, stronger effect = lower value
[28] = S. cerevisiae deletion strains, locus YNL224C, strain SQS1, stronger effect = lower value
[29] = S. cerevisiae deletion strains, locus YNL298W, strain CLA4 (second series), stronger effect = lower value
[30] = S. cerevisiae deletion strains, locus YNL322C, strain KRE1, stronger effect = lower value
[31] = S. cerevisiae deletion strains, locus YNR030W, strain Alg12, stronger effect = lower value
[32] = S. cerevisiae deletion strains, locus YOR083W, strain WHI5 (second series), stronger effect = lower value
[33] = S. cerevisiae deletion strains, locus YPL055C, strain LGE1, stronger effect = lower value
[34] = S. cerevisiae deletion strains, locus YPL241C, strain CIN2, stronger effect = lower value
[35] = S. cerevisiae deletion strains, locus YPR135W, strain CTF4, stronger effect = lower value
[36] = S. cerevisiae strains, strain wild type, stronger effect = lower value
[37] = S. cerevisiae deletion strains, locus YNL128W, strain TEP1, stronger effect = lower value
[38] = S. cerevisiae deletion strains, locus YJR043C, strain POL32, stronger effect = lower value

Measured: normalized growth

COc1cc2ncnc(Nc3cccc(Cl)c3)c2cc1OC
0.562 (active) and 0.979 (inactive): [24]
inactive: [1] 0.962 and 0.936 | [2] 1.03 | [3] 0.962 | [4] 0.987 | [5] 0.956 | [6] 0.985 | [8] 0.915 and 0.999 | [9] 0.968 | [11] 0.976 | [12] 0.968 and 0.958 | [13] 0.97 | [14] 0.882 | [15] 0.95 | [16] 0.906 | [17] 1.03 | [18] 0.981 | [20] 1.02 | [22] 0.986 | [23] 0.91 | [25] 0.974 | [26] 0.954 | [27] 0.982 | [28] 0.965 | [29] 0.883 | [30] 0.99 | [32] 0.89 | [33] 0.815 and 0.967 | [36] 0.926
active: [7] 0.877 | [10] 0.834 | [19] 0.46 | [21] 0.828 | [31] 0.82 | [34] 0.831 | [35] 0.533

CN(C)c1cc2c(Nc3ccc4c(cnn4Cc4ccccc4)c3)ncnc2cn1
inactive: [1] 0.994 | [2] 0.971 | [4] 1.01 | [8] 1.01 | [9] 0.998 | [11] 0.98 | [16] 1.01 | [37] 1 | [26] 0.995 | [27] 1 | [28] 1.02 | [32] 0.954 | [34] 1

CC(C)[C@@H](CO)Nc1nc(Nc2cccc(Cl)c2)c2ncn(C(C)C)c2n1
inactive: [1] 1.01 | [2] 1.01 | [4] 1.01 | [9] 1.02 | [11] 1.04 | [16] 1.02 | [25] 0.894 | [26] 0.982 | [27] 0.994 | [28] 0.989 | [32] 0.913 | [33] 1.02

COc1cc(C2Nc3cccc4cccc(c34)N2)cc(OC)c1OC
inactive: [1] 0.962 | [3] 1.01 | [5] 1.02 | [6] 1.05 | [7] 0.985 | [8] 1.04 | [10] 0.925 | [12] 1.02 | [14] 0.729 | [15] 1.01 | S. cerevisiae deletion strains, locus YJL187C, strain SWE1, stronger effect = lower value 0.992 | [38] 1.01 | [16] 1.07 | [18] 1 | [19] 0.881 | [21] 0.883 | [22] 1 | [23] 0.996 | [25] 1.02 | [29] 0.877 | [30] 1 | [33] 0.945 | [35] 0.952
active: [17] 0.751 | [20] 0.808 | [24] 0.661 | [31] 0.736 | [34] 0.403

COc1cc2cccc(OC)c(=O)c2c(OC)c1OC
inactive: [1] 1.01 | S. cerevisiae deletion strains, locus YBR021W, strain FUR4, stronger effect = lower value 0.994 | [3] 1.01 | S. cerevisiae deletion strains, locus YCL029C, strain bik1, stronger effect = lower value 1.02 | S. cerevisiae deletion strains, locus YDL035C, strain GPR1, stronger effect = lower value 1.02 | S. cerevisiae deletion strains, locus YDL074C, strain BRE1, stronger effect = lower value 1 | [6] 1.01 | [7] 1.01 | S. cerevisiae deletion strains, locus YDL185W, strain tfp1, stronger effect = lower value 1.01 | S. cerevisiae deletion strains, locus YDL192W, strain arf1, stronger effect = lower value 1.03 | S. cerevisiae deletion strains, locus YDR101C, strain arx1, stronger effect = lower value 0.991 | [8] 1.02 | S. cerevisiae deletion strains, locus YDR162C, strain NBP2, stronger effect = lower value 1.02 | S. cerevisiae deletion strains, locus YDR318W, strain mcm21, stronger effect = lower value 1.03 | S. cerevisiae deletion strains, locus YDR388W, stronger effect = lower value 1.01 | S. cerevisiae deletion strains, locus YDR502C, strain sam2, stronger effect = lower value 0.989 | [10] 1.01 | S. cerevisiae deletion strains, locus YER110C, stronger effect = lower value 1.02 | S. cerevisiae deletion strains, locus YER155C, strain BEM2, stronger effect = lower value 1 | S. cerevisiae deletion strains, locus YER167W, strain BCK2, stronger effect = lower value 1.03 | S. cerevisiae deletion strains, locus YGL078C, strain dbp3, stronger effect = lower value 1 | S. cerevisiae deletion strains, locus YGL086W, strain mad1, stronger effect = lower value 1.03 | S. cerevisiae deletion strains, locus YGL248W, strain PDE1, stronger effect = lower value 1.01 | [12] 0.998 | S. cerevisiae deletion strains, locus YGR135W, strain pre9, stronger effect = lower value 0.982 | [13] 0.994 | S. cerevisiae deletion strains, locus YGR252W, strain gcn5, stronger effect = lower value 0.988 | [14] 1.01 | S. cerevisiae deletion strains, locus YHR079C, strain IRE1 (second series), stronger effect = lower value 1 | S. cerevisiae deletion strains, locus YHR094C, strain hxt1, stronger effect = lower value 1.01 | S. cerevisiae deletion strains, locus YHR129C, strain ARP1, stronger effect = lower value 1 | S. cerevisiae deletion strains, locus YHR200W, strain rpn10, stronger effect = lower value 1.01 | S. cerevisiae deletion strains, locus YIL066C, strain RNR3, stronger effect = lower value 1.02 | S. cerevisiae deletion strains, locus YIL073C, strain SPO22, stronger effect = lower value 1.06 | S. cerevisiae deletion strains, locus YIL125W, strain kgd1, stronger effect = lower value 1.02 | S. cerevisiae deletion strains, locus YIR030C, strain dcg1, stronger effect = lower value 1.01 | S. cerevisiae deletion strains, locus YJL095W, strain BCK1, stronger effect = lower value 1 | S. cerevisiae deletion strains, locus YJL134W, strain LCB3, stronger effect = lower value 1.01 | S. cerevisiae deletion strains, locus YJL168C, strain set2, stronger effect = lower value 1.01 | S. cerevisiae deletion strains, locus YJL187C, strain SWE1 (second series), stronger effect = lower value 0.996 | [38] 0.999 | [16] 1 | S. cerevisiae deletion strains, locus YKL009W, strain mrt4, stronger effect = lower value 1.03 | S. cerevisiae deletion strains, locus YKL068W, stronger effect = lower value 1.01 | S. cerevisiae deletion strains, locus YKL085W, strain MDH1 (second series), stronger effect = lower value 1.02 | S. cerevisiae deletion strains, locus YKL085W, strain MDH1, stronger effect = lower value 1.02 | S. cerevisiae deletion strains, locus YKL190W, strain CNB1, stronger effect = lower value 1.01 | S. cerevisiae deletion strains, locus YKR001C, strain vps1, stronger effect = lower value 1.01 | [17] 1.09 | S. cerevisiae deletion strains, locus YLR058C, strain SHM2, stronger effect = lower value 1.01 | S. cerevisiae deletion strains, locus YLR102C, strain apc9, stronger effect = lower value 1.01 | [20] 1.09 | S. cerevisiae deletion strains, locus YLR268W, strain sec22, stronger effect = lower value 0.99 | S. cerevisiae deletion strains, locus YLR330W, strain CHS5, stronger effect = lower value 1.01 | S. cerevisiae deletion strains, locus YLR342W, strain FKS1 (second series), stronger effect = lower value 1.05 | S. cerevisiae deletion strains, locus YLR371W, strain rom2, stronger effect = lower value 1.01 | S. cerevisiae deletion strains, locus YLR418C, strain cdc73, stronger effect = lower value 0.945 | S. cerevisiae deletion strains, locus YML016C, strain PPZ1, stronger effect = lower value 1.01 | S. cerevisiae deletion strains, locus YML032C, strain rad52, stronger effect = lower value 1.03 | S. cerevisiae deletion strains, locus YML124C, strain tub3, stronger effect = lower value 1.01 | S. cerevisiae deletion strains, locus YMR078C, strain ctf18, stronger effect = lower value 1.02 | S. cerevisiae deletion strains, locus YMR223W, strain ubp8, stronger effect = lower value 1.01 | [23] 0.996 | [24] 0.966 | S. cerevisiae deletion strains, locus YNL067W, strain RPL9B, stronger effect = lower value 0.992 | [37] 1 | [25] 0.977 | S. cerevisiae deletion strains, locus YNL233W, strain BNI4, stronger effect = lower value 0.977 | S. cerevisiae deletion strains, locus YNL250W, strain rad50, stronger effect = lower value 1.01 | S. cerevisiae deletion strains, locus YNL271C, strain bni1, stronger effect = lower value 1.01 | S. cerevisiae deletion strains, locus YNL298W, strain CLA4, stronger effect = lower value 1.02 | S. cerevisiae deletion strains, locus YNL307C, strain MCK1, stronger effect = lower value 1.03 | [30] 1.02 | S. cerevisiae deletion strains, locus YNR052C, strain pop2, stronger effect = lower value 1.01 | S. cerevisiae deletion strains, locus YOL006C, strain TOP1, stronger effect = lower value 1.01 | S. cerevisiae deletion strains, locus YOL012C, strain htz1 0.97 | S. cerevisiae deletion strains, locus YOL147C, strain pex11, stronger effect = lower value 1.01 | S. cerevisiae deletion strains, locus YOR061W, strain CKA2, stronger effect = lower value 1.02 | S. cerevisiae deletion strains, locus YOR069W, strain VPS5, stronger effect = lower value 1.01 | S. cerevisiae deletion strains, locus YOR136W, strain idh2, stronger effect = lower value 1.02 | S. cerevisiae deletion strains, locus YOR144C, strain elg1, stronger effect = lower value 1.01 | S. cerevisiae deletion strains, locus YOR184W, strain ser1, stronger effect = lower value 1.04 | S. cerevisiae deletion strains, locus YOR316C, strain cot1, stronger effect = lower value 1.01 | [33] 0.984 | [34] 1.01 | S. cerevisiae deletion strains, locus YPR119W, strain clb2, stronger effect = lower value 1.01 | S. cerevisiae deletion strains, locus YPR141C, strain kar3, stronger effect = lower value 1.03 | S. cerevisiae deletion strains, locus YPR163C, strain tif3, stronger effect = lower value 1.01 | S. cerevisiae deletion strains, locus YPR167C, strain met16, stronger effect = lower value 1.01 | S. cerevisiae deletion strains, strain wtn01, stronger effect = lower value 0.992 | [36] 1.01
